The values below come from PubChem BioAssay (NCI).

This is part of a sample that, as a whole, favours compounds with a hit. Of some 83,000 tested, about 20% had one in any assay.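 Single-dose data. Exposure time 48 hours. Values below 10 considered active.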 A number with no mark means an inactive call. Active and inactive are the calls of the source.

The test system of this assay is KM12 colon. Put plainly: NCI-60 one-dose screen, 48 h (100 = growth as untreated, 0 = no growth, -100 = all killed). As to conditions: 10 µM unless noted.
Take `COc1cccc(-c2nn(-c3ccccc3)cc2-c2ccnc(NCCCN)c2)c1`: the growth was 71.9%.
As for `Cn1cnc2c1c(=O)n(CCC(=O)Nc1ccc(F)cc1)c(=O)n2C`, the figure is 102%; as for `C=C(C)[C@@H]1CC[C@]2(C=O)CC[C@]3(C)[C@H](CC[C@@H]4[C@@]5(C)C/C(=C/c6cccnc6)C(=O)C(C)(C)[C@@H]5CC[C@]43C)[C@@H]12`, 78.3%; as for `CN(C)c1cccc2[nH]c(-c3[nH]ncc3Nc3ccnc(N)n3)nc12`, -31.8% (active).
As for `O=Cc1nc2ccccc2[nH]1`, the figure is 99.8%; as for `COc1cc2nc(Cl)nc(Nc3cccc(C(=O)/C=C/c4ccc(Br)cc4)c3)c2cc1OC`, 78.1%.
As for `CC[C@H](CC[C@@H](C)[C@H]1CC[C@H]2[C@@H]3/C(=C/c4cccnc4)C(=O)C4=CC(=O)CC[C@]4(C)[C@H]3CC[C@]12C)C(C)C`, the growth is 97.1%.
In the case of `C=C(C)[C@@H]1CC[C@]2(c3nnc(-c4ccncc4)o3)CC[C@]3(C)[C@H](CC[C@@H]4[C@@]5(C)CCC(=O)NC(C)(C)[C@@H]5CC[C@]43C)[C@@H]12` it was 98.9%; in that of `COc1cc(NC(C)CN(CC(C)C)C(C)C)c2ncccc2c1` (stereo unspecified), 93.2%.
As for `Nc1c2c(nc3ccc(Cl)cc13)CC(c1ccccc1)CC2=O` (stereo unspecified), the figure is 26.4%.
As for `COC(=O)[C@]12CC[C@@H](C)[C@H](C)[C@@H]1C1=CC[C@@H]3[C@@]4(C)C[C@@H](O)[C@H](O)[C@@](C)(CO)C4=CC[C@@]3(C)[C@]1(C)CC2`, the figure is -70.8% (active).
